The whole screen tested about 370,000 compounds, of which about 4,800 (1.3%) were called active.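 The calls were made as follows: active = inhibition above about 21% made by adding two undisclosed values (limit read from the data); inactive = the rest.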 The sample as a whole holds a higher share of actives than the screen did.

Chain of Protein arginine N-methyltransferase 1 (Homo sapiens) (Q99873 whole entry, looked up): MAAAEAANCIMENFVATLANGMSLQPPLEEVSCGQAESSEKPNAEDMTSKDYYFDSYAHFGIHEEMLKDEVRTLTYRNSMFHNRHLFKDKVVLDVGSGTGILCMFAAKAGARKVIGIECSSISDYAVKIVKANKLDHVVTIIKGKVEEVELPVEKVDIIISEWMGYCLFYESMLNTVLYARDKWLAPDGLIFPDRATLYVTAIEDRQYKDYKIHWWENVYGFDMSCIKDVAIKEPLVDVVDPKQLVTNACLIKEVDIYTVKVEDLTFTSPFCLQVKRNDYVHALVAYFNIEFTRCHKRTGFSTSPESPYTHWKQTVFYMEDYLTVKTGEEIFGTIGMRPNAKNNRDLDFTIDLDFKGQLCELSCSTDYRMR

The assay addresses Protein arginine N-methyltransferase 1 (Homo sapiens) (UniProt Q99873). Nature of the assay: PRMT1 methyltransferase inhibitors, primary screen, biochemical, fluorescence polarization (AID 652257). The note with it: recombinant PRMT1, activity-based probe fluorescence polarization; at 2.79 µM; active compounds read high. Background: Polarisation of emitted light reports the rotation of a fluorescent probe.
A word on the inhibition: it is the relative decrease from the control value, in per cent. `O=C(CNS(=O)(=O)c1ccccc1)NCC(=O)OCc1ccccc1F`: the inhibition is 1.67% (inactive).

On to `CCCCOCCCNC(=O)C[C@H]1C[C@@]2(C(=O)OC)C(=C[C@H](COCc3ccccc3)O[C@@H]2C)N(Cc2cccc3ccccc23)C1=O`, for which the inhibition was -1.04% (inactive).

Take `COc1ccccc1C(=O)CSc1nnc(-c2ccccn2)n1-c1ccccc1`: the inhibition is -1.16% (inactive).

For `O=S(=O)(c1ccc2c(c1)OCCO2)N1CCc2ccccc21`, the inhibition was -3.53% (inactive).

For `CCCn1c(C(Cc2ccccc2)NC(=O)COC)nc2ccccc21` (configuration not stated), the inhibition was 21.6% (active).

Regarding `Cc1ccc(SC(C)C(=O)NCc2ccc(F)cc2)cc1` (configuration not stated), the inhibition was -5.15% (inactive).

`CC(NCc1ccco1)C(=O)N1CCCCC1` (configuration not stated): the inhibition is -2.09% (inactive).

Regarding `Clc1ccc(C(Cn2ccnc2)OCc2ccsc2Cl)c(Cl)c1` (configuration not stated), the inhibition is 1.55% (inactive).

Consider `CN(C)[C@H]1CCN(c2cccc3c2S(=O)(=O)N2CC[C@H](C2)O3)C1`, for which the inhibition is 0.28% (inactive).

Regarding `COc1cccc(N(C)C(=O)[C@@H](C)[C@@H](O)c2ccc3ccccc3c2)c1`, the inhibition is -1.81% (inactive).

For the molecule `Nc1ccc2nc3c(=O)[nH]c(=S)[nH]c3nc2c1`, the inhibition was 129% (active).

As to `COc1ccc(Cl)cc1-n1c(=S)sc2c(=O)n(-c3ccc(F)cc3)c(SCC(=O)O)nc21`, the inhibition is 4.71% (inactive).

As to `O=C(COC(=O)c1ccc2ncsc2c1)Nc1ccc(Cl)cc1`, the inhibition was 14.3% (inactive).

As for `COc1cc(NC(=S)N2CCCC(C)C2)c(OC)cc1Cl` (configuration not stated), the inhibition was 40.8% (active).

On to `COC(=O)[C@@]12CCCCC=C1N(CCc1ccc(Cl)cc1)C(=O)[C@H]2CC(=O)NCc1ccc(OC)c(OC)c1`, for which the inhibition was 1.14% (inactive).

As to `COc1cccc(N2CCN(CC(=O)N(C)Cc3ccc(F)cc3)CC2)c1`, the inhibition was 0.17% (inactive).

As for `O=c1[nH]c2ccccc2n2c(-c3ccccc3)nnc12`, the inhibition was 85.2% (active).

`CC(=O)N1CCCN(C2=Nc3ccccc3Sc3ccccc32)CC1`: the inhibition is -2.73% (inactive).

`Cc1ccc2c(c1)c1ncnc(N3CCc4ccccc4C3)c1n2C`: the inhibition is -0.03% (inactive).

`CC(=NNC(=S)N1CCCCCC1)c1ccccn1`: the inhibition was 25.4% (active).

For `CCOC(=O)N1CCN(C(=O)C[C@H]2C[C@@]3(C(=O)OC)C(=C[C@H](C(C)(C)C)O[C@@H]3C)N(Cc3ccc(Cl)cc3Cl)C2=O)CC1`, the inhibition is 1.72% (inactive).

Take `CCOC(=O)Cc1csc(NC(=O)CSc2nc(C)cc(=O)[nH]2)n1`: the inhibition is 63.7% (active).

Regarding `CC1=C(C)CC2C(=O)N(c3cccc4ccccc34)C(=O)C2C1` (configuration not stated), the inhibition is 42% (active).

With `Cc1cccc(NC(=O)C[C@H]2CC[C@H]3[C@@H](COc4ccc(NC(=O)Nc5ccccc5)cc4C(=O)N3C)O2)c1`, the inhibition is 0.26% (inactive).

Turning to `C/C(CC(=O)N1CCN(C=O)CC1)=N\NC(=O)c1ccc(Br)cc1`, the inhibition is 2.11% (inactive).

As for `COC(=O)C[n+]1cccc2ccccc21`, the inhibition was 38.1% (active).

Regarding `Cc1ccc(NC(=O)CSc2nn3c(=O)c(C)nnc3s2)cc1Cl`, the inhibition was 1.57% (inactive).

On to `COc1ccccc1/C=C/C=N/n1c(-c2ccc(Cl)cc2Cl)n[nH]c1=S`, for which the inhibition is 21.3% (active).

As for `COc1ccc(C)cc1NC(=S)N1CCOCC1`, the inhibition is -1.44% (inactive).

In the case of `C=CCSc1nnc(N2C(=O)C(O)=C(C(=O)c3ccco3)C2c2ccc(F)cc2)s1` (configuration not stated), the inhibition is 14.8% (inactive).

Consider `COC(=O)C1CN(CC(C)C)CCS(=O)(=O)N1Cc1ccc(F)cc1` (configuration not stated), for which the inhibition was 1.47% (inactive).

With `Cc1[nH]c2ccccc2c1C(=O)C(C)Sc1nnc(C2CC2)o1` (configuration not stated), the inhibition is 2.13% (inactive).

Take `CCN(CC)c1ccc2oc(=O)c(C)nc2c1`: the inhibition was 46.6% (active).

Turning to `CC(=O)NC1=NC(=O)CS1`, the inhibition is 71.7% (active).

Regarding `COc1ccc2[nH]c(=O)c(CN(CC3CCCO3)C(=O)Nc3ccccc3)cc2c1` (configuration not stated), the inhibition is -3.84% (inactive).

In the case of `CN1C(=O)c2cc(NS(C)(=O)=O)ccc2OC[C@@H]2O[C@@H](CC(=O)NCc3ccc(-c4ccccc4)cc3)CC[C@H]21`, the inhibition was -3.76% (inactive).

For the molecule `COc1cccc(-c2nn(-c3ccccc3)cc2/C=C(\C#N)C(=O)NCCCn2ccnc2)c1`, the inhibition is -2.79% (inactive).

Consider `CCOC(=O)c1c(N)c(C#N)nn1-c1ccccc1C(=O)OC`, for which the inhibition is 6.05% (inactive).

Regarding `CC(C)(C)c1ccc(C(=O)Nc2cc(Cl)c(Br)cc2C(=O)O)cc1`, the inhibition is -1.7% (inactive).

With `C=CCN1C(=O)c2ccc(C(=O)N3CCC(C(=O)OCC)CC3)cc2C1=O`, the inhibition was -1.32% (inactive).

Turning to `CCN(CC)C(=O)CC[C@@H]1CC[C@]2(CCCN(S(=O)(=O)C3CCCCC3)C2)O1`, the inhibition is 8.38% (inactive).

As for `Brc1ccccc1C1N=C(c2ccccc2)NO1` (configuration not stated), the inhibition is 3.27% (inactive).

With `CCCn1c(C(O)c2cc(OC)ccc2OC)nc2ccccc21` (configuration not stated), the inhibition was 23.1% (active).

As for `Cc1ccc(-c2nc(C3CCCN(S(=O)(=O)c4ccc(Br)s4)C3)no2)cc1` (configuration not stated), the inhibition is 3.15% (inactive).

Consider `C=C(C)C1CC23C(=O)C4(C(=O)c5ccccc5)C[C@@]5(C)CCC(CC2C1(C)C)(C4=O)C35OC` (some centres not stated), for which the inhibition is 3.86% (inactive).

With `Cc1cc2c(c(=O)n1C)C(C(C)C)C(C#N)=C(N)O2` (configuration not stated), the inhibition was 2.55% (inactive).

Take `O=C(c1c[nH]c2ccccc12)N1CCC(Oc2cccnc2)CC1`: the inhibition is -5.2% (inactive).

On to `CCCNC(=O)C1CC(=O)N(c2ccc(OCc3ccccc3)cc2)C1` (configuration not stated), for which the inhibition is -0.86% (inactive).

Regarding `Cc1ccc(N2C(=O)CC(Sc3ncn[nH]3)C2=O)cc1` (configuration not stated), the inhibition is 85.1% (active).

In the case of `O=C(c1cccnc1)N(c1cc2sc(=O)oc2c2ccccc12)S(=O)(=O)c1ccccc1`, the inhibition was 78.8% (active).

With `O=C(NN1C(=O)C2C3C=CC(O3)C2C1=O)c1ccncc1` (configuration not stated), the inhibition is 3.88% (inactive).

On to `CN(C)CC(=O)N[C@@H]1C[C@@H]2O[C@H](CO)CC[C@@H]2O[C@@H]1CCc1ccc(C#Cc2ccccc2)cc1`, for which the inhibition was -0.26% (inactive).

As to `CCOC(=O)C1=C(CSc2nnnn2C)N(C)C(=O)NC1c1ccccc1` (configuration not stated), the inhibition was -1.87% (inactive).

Regarding `CCC(C)(C)NC(=O)C(c1cccc(OC)c1OC)N(CC(C)C)C(=O)CCC(=O)Nc1cc(C)on1` (configuration not stated), the inhibition was -2.2% (inactive).

In the case of `Cc1nc(CNc2ncnc3ccc(-c4ccc5c(c4)OCO5)cc23)cs1`, the inhibition was 6.73% (inactive).

For `Cc1nn(-c2ncccn2)c2c1C(=O)CC(C)(C)C2Br` (configuration not stated), the inhibition was -1.26% (inactive).

On to `O=C(CN1CCc2ccccc21)NC(c1ccccc1)c1ccccc1`, for which the inhibition is -3.28% (inactive).

For `CCc1cccc(CC)c1N1C(=O)CC(Sc2ccccc2N)C1=O` (configuration not stated), the inhibition is -1.17% (inactive).

For `Cc1ccc(C(=O)OCC(=O)NC2CCCCCCC2)cc1C`, the inhibition is -2.13% (inactive).

On to `COc1ccccc1C(C)NC(=O)Cc1ccsc1` (configuration not stated), for which the inhibition is -0.88% (inactive).

For `Cc1cc(=O)[nH]c(=S)[nH]1`, the inhibition was 107% (active).

Regarding `COc1cccc(Cn2cc(COC(=O)Nc3ccc(F)cc3)nn2)c1`, the inhibition was 0.72% (inactive).

With `Cc1ccc(C(=O)C2CCN(CC(=O)NCCC(C)C)CC2)cc1`, the inhibition is 4.05% (inactive).

On to `CCCC1CCC2(CCCN2CCOC(=O)NCc2ccccc2)CC1` (configuration not stated), for which the inhibition was 5.29% (inactive).

With `CCOc1ccc(CN(Cc2ccco2)C(c2cccs2)c2nnnn2C(C)(C)C)cc1` (configuration not stated), the inhibition is 2.59% (inactive).

On to `O=C(NCc1ccccc1)[C@@H]1CCCN1C(=O)[C@H]1CCCN1C(=O)c1cccc(Cl)c1`, for which the inhibition is -3.52% (inactive).

Turning to `Cc1nc(SCC(=O)NC2CCCC2)[nH]c(=O)c1C`, the inhibition is 1.36% (inactive).

As to `O=C(Cn1nc(C(=O)O)c2ccccc2c1=O)Nc1ccc(F)cc1`, the inhibition is 2.28% (inactive).

As for `C=CCn1c(=NC(=O)c2cccs2)sc2cc(NC(C)=O)ccc21`, the inhibition is 4.42% (inactive).

`COC(=O)c1ccc(Cc2ccccc2)o1`: the inhibition was -1.95% (inactive).

On to `Cc1ccc(CN(C)C[C@@H]2OCc3cnnn3CCCC(=O)N([C@@H](C)CO)C[C@H]2C)cc1`, for which the inhibition is -5.16% (inactive).

As for `COC(=O)C1CN(Cc2cn(Cc3ccc(F)cc3)nn2)CCS(=O)(=O)N1Cc1ccc(Cl)cc1` (configuration not stated), the inhibition is -0.68% (inactive).

For the molecule `O=C(Nc1cccc(F)c1)c1coc(=O)c(Br)c1`, the inhibition is 5.43% (inactive).

`CCOc1ccc(N(CC(=O)Nc2c(C)n(C)n(-c3ccccc3)c2=O)S(=O)(=O)c2ccc(Cl)s2)cc1`: the inhibition was -5.48% (inactive).

For the molecule `O=C(Nc1ccnn1C1CCN(C/C=C/c2ccc(F)cc2)CC1)C1CCCC1`, the inhibition was -2.06% (inactive).

In the case of `CC(C)(C)c1nnc2sc(SCC(O)=C(C#N)c3nc4ccccc4[nH]3)nn2c1=O`, the inhibition was 21.6% (active).

On to `COC(=O)C[C@@H]1CC[C@@H]2[C@H](COc3ccc(NC(=O)c4cccc(F)c4)cc3C(=O)N2C)O1`, for which the inhibition is -3.84% (inactive).

Regarding `CCOc1cccc(/C=N/N2C(=O)CSC2=S)c1O`, the inhibition was 63.6% (active).

Consider `C=CCNC(=S)NNC(=O)COc1c(Cl)cc(Cl)cc1Cl`, for which the inhibition was 1.94% (inactive).

On to `CCOC(=O)c1cc2n(c1N)-c1ccccc1C2=O`, for which the inhibition is 29.4% (active).

Consider `O=C(Cc1ccccc1)NCC1OCCc2ccccc21` (configuration not stated), for which the inhibition is 0% (inactive).

With `CSc1nsc(SCC(=O)Nc2cc(C(=O)O)ccc2C)n1`, the inhibition is 20.1% (inactive).

As to `CC1=CC(C)(C)NC(=S)N1c1ccccc1`, the inhibition is 3.18% (inactive).

Take `COC(=O)[C@]12C[C@H](CC(=O)NCCc3ccccc3OC)C(=O)N(Cc3ccco3)C1=C[C@H](C(C)C)O[C@@H]2C1CC1`: the inhibition is -1.39% (inactive).

For `COc1ccc(CSc2nnc(SCC(=O)Nc3ccccc3C(F)(F)F)s2)cc1`, the inhibition was -1.07% (inactive).

On to `CC(=O)NC(CC(=O)O)c1ccc(F)cc1` (configuration not stated), for which the inhibition was 0.13% (inactive).

For the molecule `Cc1ccc(NC(=O)C(CC(=O)O)C2CCCO2)c(C)c1` (configuration not stated), the inhibition is 2.66% (inactive).

With `CCOC(=O)C1CCN(C(=O)C(C)(C)NC(=O)Nc2ccc(F)c(F)c2)CC1`, the inhibition was -1.45% (inactive).

As for `Clc1cccc2c1C1CC2CCN1Cc1ccccc1` (configuration not stated), the inhibition is -1.44% (inactive).

Regarding `COc1ccc(S(=O)(=O)N2CCCCC2)cc1NC(=O)COc1ccccc1`, the inhibition is 2% (inactive).

Turning to `COc1ccccc1CNC(=O)C1CCN(S(=O)(=O)c2ccc3c(c2)CC(C)N3C(=O)C2CC2)CC1` (configuration not stated), the inhibition is 0.46% (inactive).

Turning to `COc1ccc(OCc2n[nH]c(=S)n2N)cc1`, the inhibition was 4.04% (inactive).

`COc1ccc(CCN2C(=O)CC(N3CCC(C(N)=O)CC3)C2=O)cc1OC` (configuration not stated): the inhibition was 39.3% (active).

On to `CC(=O)Nc1nc2ncccn2c1-c1ccc(C(F)(F)F)cc1`, for which the inhibition is 5.51% (inactive).

`Cc1cc(Br)cn2c(Cc3cccc(F)c3)c(-c3cccc(Br)c3)nc12`: the inhibition was -2.69% (inactive).

Take `O=C(CSc1ncn[nH]1)Nc1ccnc2ccccc12`: the inhibition was 0.32% (inactive).

As for `Cc1nc2ccc(S(=O)(=O)NCC(=O)O)cc2s1`, the inhibition was 36.9% (active).

(Values after PubChem BioAssay AID652257 (The Scripps Research Institute Molecular Screening Center, 2013).)
